According to PubChem BioAssay AID1645853 (Buhrlage Lab, Dana-Farber Cancer Institute and Novartis …, 2021):
Hit rate of the full screen: of about 47,000 compounds, about 2,000 (4.3%) were called active. Cut-off read from the data, not from the text of the source: active = inhibition above about 30%; inactive = the rest. The full list was thinned out, with actives kept by preference.

molecular target: Ubiquitin carboxyl-terminal hydrolase 8 (Homo sapiens) (UniProt P40818); test: inhibitors of human USP8 deubiquitinase (AID 1645853); details: purified USP8, Ub-rhodamine cleavage fluorescence, 30 min; at 20 µM; hits give high values
Sequence (P40818 whole entry, looked up): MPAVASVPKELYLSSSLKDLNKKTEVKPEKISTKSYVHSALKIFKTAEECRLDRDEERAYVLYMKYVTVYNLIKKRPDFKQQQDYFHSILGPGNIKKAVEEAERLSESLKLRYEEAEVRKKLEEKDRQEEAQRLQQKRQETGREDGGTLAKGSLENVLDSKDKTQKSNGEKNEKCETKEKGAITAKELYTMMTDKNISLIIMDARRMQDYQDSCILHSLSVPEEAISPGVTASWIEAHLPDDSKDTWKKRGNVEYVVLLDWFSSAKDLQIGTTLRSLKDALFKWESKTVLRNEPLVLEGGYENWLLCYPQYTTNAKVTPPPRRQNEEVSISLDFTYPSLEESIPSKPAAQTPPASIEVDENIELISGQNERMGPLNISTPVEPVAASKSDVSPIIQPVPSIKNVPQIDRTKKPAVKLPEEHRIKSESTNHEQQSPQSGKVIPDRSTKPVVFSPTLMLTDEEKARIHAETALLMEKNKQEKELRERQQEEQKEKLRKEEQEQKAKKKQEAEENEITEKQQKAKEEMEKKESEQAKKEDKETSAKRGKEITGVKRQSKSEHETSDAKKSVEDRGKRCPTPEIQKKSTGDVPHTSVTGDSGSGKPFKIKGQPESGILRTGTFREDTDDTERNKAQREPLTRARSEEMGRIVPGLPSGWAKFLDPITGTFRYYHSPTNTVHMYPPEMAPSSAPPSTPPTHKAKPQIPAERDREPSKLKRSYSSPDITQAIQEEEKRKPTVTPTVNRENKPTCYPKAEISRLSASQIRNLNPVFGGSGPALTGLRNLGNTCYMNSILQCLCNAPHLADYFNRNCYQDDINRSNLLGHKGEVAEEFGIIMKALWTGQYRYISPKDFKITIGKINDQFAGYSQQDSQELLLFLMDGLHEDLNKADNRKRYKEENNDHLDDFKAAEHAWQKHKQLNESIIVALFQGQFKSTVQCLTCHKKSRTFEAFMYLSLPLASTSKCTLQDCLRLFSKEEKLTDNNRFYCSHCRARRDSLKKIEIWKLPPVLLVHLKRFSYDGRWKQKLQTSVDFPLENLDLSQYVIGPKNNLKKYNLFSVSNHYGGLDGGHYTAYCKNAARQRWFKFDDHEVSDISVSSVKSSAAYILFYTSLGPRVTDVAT

inhibition, active:
Cc1ccccc1NC(=O)Cc1csc2nc(-c3ccc(F)cc3)cn12 85.8%
Cc1csc(C2(NC(=O)Cc3cc(C)on3)CCCC2)n1 74.9%
CC1=C(C(=O)Nc2ccc(C)cc2C)C(c2cccs2)n2c(nc3ccccc32)N1 (stereo not drawn) 31.4%
COCCN1C(=O)Cc2c(C)nc(C3(C)CCCN(c4ccnc(C)n4)C3)nc21 (stereo not drawn) 30.4%
CCOc1ccccc1NC(=O)Cc1cccs1 31.3%
O=C(CCc1csc(NC(=O)c2ccc(=O)[nH]c2)n1)NCCc1c[nH]c2ccccc12 62.3%
Cc1ccc2cc(CNc3ccccc3)c(=O)n(CC(=O)Nc3ccccc3C)c2c1 92.8%
Cc1ccc(-n2cc(-c3noc(C(=O)Nc4ccc(F)cc4C)n3)nn2)cc1 99%
Cc1ccc(Cn2cc(-c3noc(-c4ccc[nH]4)n3)nn2)cc1 35.7%
O=C(NC1CCN(Cc2ccccc2)CC1)c1cc2cn(C3CC3)cc2s1 31.4%
COc1ccc(CC2c3cc(OC)c(OC)cc3CCN2C(=O)c2ccc(C)c(Cl)c2)cc1OC (stereo not drawn) 36.3%
NC(=O)c1ccc(NC(=O)Cc2cc(-c3ccc(Cl)cc3)on2)cc1 62.4%
O=C(O)CC1(CC(=O)Nc2ccc(Oc3ccccc3)cc2)CCCC1 33%
O=C(Cc1c(Cl)cccc1Cl)NCc1cccc(C(F)(F)F)c1 49.9%
COCCn1cnc2c1c(=O)n(CC(=O)Nc1c(C)cc(C)cc1C)c(=O)n2Cc1ccccc1 32.6%
CCCCN(C)c1ccc2nnc(CCc3nc(-c4cc(OC)cc(OC)c4)no3)n2n1 84.8%
N#Cc1cccc(S(=O)(=O)c2c[nH]c3ccc(Cl)cc3c2=O)c1 46.9%

inhibition, inactive:
COc1ccc2ncc(S(=O)(=O)c3ccccc3)c(Nc3ccc(F)cc3)c2c1 17.2%
CC1=C(C(=O)Nc2ccccc2)C(c2cccs2)n2ncnc2N1 (stereo not drawn) -32.6%
CCc1nnsc1C(=O)N1CCOC(c2cccc(N(C)C)n2)C1 (stereo not drawn) 11.8%
O=C1NCCCCC1NS(=O)(=O)c1ccc2c(c1)OCCCO2 (stereo not drawn) -2.35%
Cc1ccc(-c2nnc(CCC(=O)O)o2)cc1 3.95%
CC(C)C(=O)N1[C@@H](c2ccccc2)C[C@@H]2NC(=O)CCC[C@H]21 1.29%
Nc1c(-c2ccc(Cl)cc2)cnc2c(-c3ccccc3)c(COc3ccccc3)nn12 -0.15%
Cc1cccc(N2CCN(S(=O)(=O)c3c[nH]c(-c4nnc(C)o4)c3)CC2C)c1 (stereo not drawn) 12.2%
O=C(NCCc1ccccc1)c1cc2c(s1)CS(=O)(=O)C2 3.17%
CCc1cc(=O)n(CC(=O)Nc2cc(C)on2)c(-c2ccccc2)n1 -44.3%
N=C(N)C1CN(Cc2ccccc2)C(=O)NC1=O (stereo not drawn) -100%
COc1cccc(CNC(=O)Cn2cnc(S(=O)(=O)N3CCCC3)c2)c1 19%
CN(C)S(=O)(=O)N1CCOC(c2cncc(-c3cccc(F)c3)n2)C1 (stereo not drawn) -2.26%
CS(=O)(=O)c1ccc(CN2CCC3(C/C=C/Cc4ccccc4OCC(=O)NC3)CC2)cc1 -3.81%
COc1ccc(-c2noc(-c3cccc(OCC(=O)NC(C)C)c3)n2)cc1 -16.3%
CCCCCCSc1ncnc2c1sc1nc(-c3ccccc3)c3c(c12)CC(C)(C)OC3 -5.24%
COc1cccc(-c2cc3c(=O)n(Cc4nc(-c5ccccc5C)no4)ccn3n2)c1 0.201%
Nc1ccccc1-c1nnc(Cc2ccccc2)c(=O)[nH]1 -0.271%
O=C(NCC1CC1)[C@H]1C[C@@H]2CN(CC3CC3)C[C@H]1O2 -27.5%
COc1cc(CN2CCCC(c3ncc(Cl)cc3S(C)(=O)=O)C2)cc(OC)c1 (stereo not drawn) -1.79%
Cc1ccc(Cn2nccc2NC(=O)c2cc(-c3ccccc3)on2)cc1 14.1%
CN1C(=O)C(C)(C)COc2ccc(NS(=O)(=O)c3cccc(F)c3)cc21 11.7%
CC(C)(C)c1ccc(Cn2nnc3c(=O)[nH]c(C4CCN(S(=O)(=O)c5ccc6c(c5)OCCO6)CC4)nc32)cc1 7.01%
Cc1cccc(-c2nnc3ccc(N4CCC(C(=O)NC(C)Cc5ccco5)CC4)nn23)c1 (stereo not drawn) -6.13%
Cc1cccc(NC(=O)Cn2c(C)ccc(NC(=O)Nc3cccc(C)c3)c2=O)c1 26.5%
COc1cccc(C2c3[nH]c4ccccc4c3C[C@@H]3C(=O)N(Cc4ccc5c(c4)OCO5)CC(=O)N23)c1 (stereo partly drawn) 13.4%
O=C(Nc1ccc(Cl)cc1F)c1cc(-c2ccccn2)n[nH]1 19.3%
COc1cc(N2CC[C@@H]3[C@@H](CO[C@H]3CNc3ncccn3)C2)ncn1 -92.4%
O=C(NCc1noc(C2CCCC2)n1)C1CCCCC1 19.8%
O=C(Nc1c2c(nn1-c1cccc(Cl)c1)CS(=O)(=O)C2)c1cccs1 9.3%
COc1cc(C(=O)Nc2ccc(-c3nc4cnccc4o3)cc2)cc(OC)c1OC -3.3%
O=C(c1cnn(-c2ccc(Cl)cc2)n1)c1cccs1 2.7%
CN1[C@@H](CCC(=O)N2CCOCC2)CNC(=O)[C@@H]2[C@H]1CCN2C1CCCCC1 2.93%
O=C(C1CCCCC1)N1CCN(c2ncnc3c2nnn3Cc2ccccc2)CC1 6.37%
CC1CCc2c(sc3ncnc(OCc4cccc([N+](=O)[O-])c4)c23)C1 (stereo not drawn) -36.3%
CC(C)c1ccc(OCC(=O)NCc2nnnn2-c2ccc(Cl)cc2)cc1 4.83%
c1ccc(CN2CCCC(c3nc(-c4cccnc4)n[nH]3)C2)cc1 (stereo not drawn) -0.172%
O=C(NCCc1ccccc1)c1ccc2c(=O)nc3c(-c4ccccc4F)n[nH]n3c2c1 2.58%
Cc1nc(C2CCCN2C(=O)c2ccc(OCC3CC3)nc2)no1 (stereo not drawn) 5.37%
Cc1ccc(Cn2cc(-c3noc(-c4ccccn4)n3)nn2)cc1 -56.3%
COc1nc2c(c(-c3ccc[nH]3)c1C#N)Cc1ccccc1-2 -97.1%
Cc1cccc(C2=NC3(CCN(CC(=O)Nc4ccccc4C)CC3)NC2=O)c1 -2.9%
O=S(=O)(c1ccccc1)N1CCCCCC1C1CCN(Cc2nc(C3CC3)no2)CC1 (stereo not drawn) -3.93%
COc1cccc(CNC(=O)c2cc3c(=O)n(C)ccc3n2C)c1 -1.58%
Cc1ccnc(C2CN(C(=O)CCn3cnc4ccccc43)CCO2)n1 (stereo not drawn) 19.3%
N#Cc1ccc(-c2nc(CS(=O)(=O)c3ccc(Cl)cc3)no2)cc1 -6.87%
Cc1ccc(S(=O)(=O)N(CC(=O)NC(C)c2ccccc2)Cc2ccccc2F)cc1 (stereo not drawn) 5.32%
Cc1c(C)n(-c2cccnc2)c2ncn3nc(-c4ccccn4)nc3c12 -3.69%
CCC1=N[C@@]2(CC[C@@H]3CN(C(=O)Nc4ccc(CC)cc4)C[C@@H]32)C(=O)N1C -21.1%
CCc1nnc2ccc(S(=O)(=O)N(CC)c3ccccc3)cn12 -281%
Cc1nn(-c2ccccc2)c2[nH]c(=O)c(C#N)c(-c3ccco3)c12 10.2%
CCN1CCN(c2ccc(NC(=O)C3CCCCC3)cn2)C1=O 1.18%
COc1ccc(CNC(=O)Cn2c(C)nc3onc(C)c3c2=O)cc1 2.79%
CCOc1ccc(CNS(=O)(=O)c2cccc(-c3noc(C)n3)c2)cc1OC -8.47%
O=C(c1ccc(Cl)cc1)N1CCSc2cc(Cl)ccc21 12%
Cc1ccc(NC(=O)CCn2cnc3c2c(=O)n(C)c(=O)n3C)cc1 -3.63%
Cc1ccc(-n2c(C)nnc2SCC(=O)NC2CC2)cc1 1.76%
CN1[C@@H](CCC(=O)N2CCc3ccccc32)CNC(=O)[C@@H]2[C@H]1CCN2Cc1ncc[nH]1 -8.85%
O=C(NCCc1c[nH]c2ccccc12)c1cc2cc(Cl)ccc2o1 16.2%
Cc1ccc(C(=O)N2C[C@@H]3CCN(c4ncccn4)C[C@@H]3C2)cc1 -16.6%
Cc1ccc(NC(=O)Cn2cccc(S(=O)(=O)N3CCCCCC3)c2=O)c(C)c1 -3.12%
CC(C)(C)C(=O)Cn1c(=O)n(Cc2ccco2)c(=O)c2ccccc21 -0.0891%
COc1ccc(C(=O)NCC(c2cccnc2)S(=O)(=O)c2ccc(C)cc2)cc1OC (stereo not drawn) -8.69%
CCOc1ccc(Nc2nc(O)c(CC(=O)Nc3cccc(C)c3)s2)cc1 29.3%
COc1cc(NC(=O)CSc2nc3ccncc3[nH]2)cc(OC)c1 1.79%
COc1cccc(CCC(=O)N2CCN(c3cc(C)n4cnnc4n3)CC2)c1 -8.31%
COc1cccc(NC(=O)Nc2nccn(-c3ccccc3)c2=O)c1 5.06%
CCOC(=O)c1cc2c(ccn2C)n1CC(=O)N1CCc2ccccc2C1 -42.9%
CCc1ccc(S(=O)(=O)N2CCN=C2N2CCCCC2)cc1 -0.222%
O=C(c1ccccc1)N1CCCCCC1C1CCNCC1 (stereo not drawn) -4.33%
Cc1ccc(N2CC(c3nnc(NC(=O)CCCc4ccccc4)s3)CC2=O)cc1 (stereo not drawn) -58.7%
